Source: PubChem BioAssay
Ba/F3 V617F tox: reduce viability of Ba/F3 cells dependent on JAK2V617F. inhibition, % at 5.6 µM. 220,000 tested, 1.1% active. Ba/F3 EpoR-JAK2V617F viability, ATP luminescence;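 active = inhibition above the campaign mean plus 3 SD over all tested compounds, cut at about 24% in these data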;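 note: cytokine-independent growth of Ba/F3 cells driven by EpoR plus mutant JAK2; 0% = DMSO-treated cells and 100% = JAK inhibitor I control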
APP transl inh: APP translation inhibition; SH-SY5Y APP 5'UTR-luciferase reporter, luminescence; inhibition, % at 2 µM; AID 1285; 190,000 tested, 0.82% active;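 active = inhibition above a set limit, derived from the sample mean plus 3 SD, cut at about 45% in these data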
IEC-6 tox: IEC-6 cytotoxicity, counter-screen for KLF5 inhibitors | luminescence viability | inhibition, % at 5 µM | 290,000 tested, 0.78% active;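 note: 0% = plate median of test compound wells and 100% = cytotoxic reference compound wells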
KLF5 inh: inhibitors of KLF5 expression; 290,000 tested, 0.23% active; inhibition, % at 5 µM; DLD-1 KLF5 promoter-luciferase reporter, luminescence;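 active = inhibition above a per-plate limit of that plate's mean compound inhibition plus 3 SD, cut at about 60% in these data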;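 note: 0% = DMSO wells and 100% = LY294002 at 200 µM; higher means less KLF5 promoter-driven luciferase light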
BaF3 tox: reduces parental Ba/F3 cell viability, JAK2V617F counter-screen; CellTiter-Glo ATP luminescence; 220,000 tested, 1.1% active; AID 1486; inhibition, % at 5.6 µM;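 active = inhibition above a per-campaign cutoff, the mean inhibition of all tested compounds plus 3 SD, cut at about 27% in these data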;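 note: 0% = DMSO wells and 100% = JAK Inhibitor I control wells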
aSyn 5UTR inh: 5' untranslated region of α-synuclein, MLPCN primary screen. alpha-synuclein 5'UTR reporter, inhibitor activity. inhibition, % (tested at 7.5 µM). 300,000 tested, 0.82% active; in the data active = inhibition above about 60%;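 note: H4 neuroglioblastoma cells stably carrying SNCA 5'UTR luciferase fusion; 0% = DMSO wells and 100% = positive control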
IEC-6 cytotox cf: IEC-6 cytotoxicity, confirmation assay; shares compounds with IEC-6 tox; IEC-6 rat intestinal epithelial viability, luminescence; inhibition, % at 5 µM; 1,900 tested, 63% active;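 note: 0% = vehicle and 100% = reference cytotoxic drug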
* marks the source's active call; other numbers are inactive results; / = no result shown. An excerpt weighted towards active compounds, which were near 2.1% of everything screened. Cut-off read from the data, not from the text of the source, unless noted: active = inhibition above about 22%; inactive = the rest.

SMILES | Ba/F3 V617F tox | APP transl inh | IEC-6 tox | KLF5 inh | BaF3 tox | aSyn 5UTR inh | IEC-6 cytotox cf
Cc1ccc2[nH]c(=O)c(CN(Cc3cccs3)Cc3nnnn3Cc3ccccc3)cc2c1 | -1 | 0 | -4 | -18 | 7 | 6 | /
C=CCNc1nnc(Cc2ccc(C(C)C)cc2)c(=O)[nH]1 | / | / | 23* | 17 | / | -32 | 14
O=C(O)c1cccc(Nc2ccnc(Nc3cccc(C(=O)O)c3)n2)c1 | / | / | -10 | -9 | / | 45 | /
COc1ccccc1NC(=O)N1CCC(c2nc3cc(C)c(C)cc3[nH]2)CC1 | 83* | 58* | 82* | 47 | 81* | 74* | 59*
NCCNc1ccc(C(=O)N2c3ccccc3Sc3ccccc32)cc1[N+](=O)[O-] | / | / | 35* | 19 | / | 1 | 24*
Oc1[nH]c2ccc(Br)cc2c1N=NC(=S)Nc1ccc(F)cc1 | 0 | / | 22* | 7 | 2 | 52 | 9
CN(C)CC(CCC(CN(C)C)C(O)(c1ccccc1)c1ccccc1)C(O)(c1ccccc1)c1ccccc1 (configuration not stated) | / | / | 45* | 2 | / | 101* | 42*
Cc1cccc(CS(=O)(=O)c2ncc(Cl)c(C(=O)NCc3ccc4c(c3)OCO4)n2)c1 | / | / | 31* | 25 | / | 41 | 33*
Cc1cc2nc(C3CCN(Cc4nnnn4Cc4cccs4)CC3)[nH]c2cc1C | 2 | 4 | 46* | -11 | 7 | 63* | 34*
COc1ccccc1C(=O)NCC(=O)OCC(=O)Nc1ccc2[nH]c(=O)[nH]c2c1 | / | / | / | / | / | 10 | /
CC(=O)NC1=C(Nc2ccc(N(C)C)cc2)C(=O)c2ccccc2C1=O | / | / | 67* | -141 | / | -20 | 41*
CCN1CCN(Cc2ccc(NC(=O)c3cc(NC(=O)c4cc(C)on4)cc(OC)c3)cc2C(F)(F)F)CC1 | / | / | -2 | -12 | / | 20 | /
CCOC(=O)c1cc2c(ccn2C)n1Cc1cc(C)ccc1C | 0 | 20 | 46* | -17 | 9 | -2 | 25*
Brc1ccc2ncnc(Nc3cccc4ccccc34)c2c1 | 0 | -14 | 28* | 15 | 8 | -22 | 41*
CCCOc1ccc(C(=O)CCCC(=O)c2ccc(OCCC)cc2)cc1 | / | / | -6 | -32 | / | -10 | /
CC(=O)c1ccc(OC(C)c2nc3ccccc3s2)cc1 (configuration not stated) | / | / | 1 | -61 | / | -89 | /
CC1(C)CC(=O)c2c(O)cc(OCC(=O)Nc3ccc(CCO)cc3)cc2O1 | / | / | -6 | -2 | / | -16 | /
COc1ccc(S(=O)(=O)NCc2ccccn2)cc1NC(=O)c1ccc(C)cc1 | / | / | / | / | / | -54 | /
O=c1c2ccccc2[nH]c(=S)n1CCCN1CCN(c2ccccc2)CC1 | / | / | 34* | 2 | / | -7 | 18
CCc1cc(=O)oc2cc(C)cc(OC(C)C(=O)NCCCN3CCCC3=O)c12 (configuration not stated) | / | / | -2 | -22 | / | -8 | /
Cc1c(C(=O)OCC(=O)Nc2ccc(C(N)=O)cc2)cccc1[N+](=O)[O-] | -2 | 0 | -8 | 3 | 7 | 11 | /
CC(C)C[C@H](N)c1nnc(SCC(=O)Nc2ccc(Br)cc2)o1 | / | / | 2 | -10 | / | -7 | /
CC(Oc1ccc(F)cc1F)C(=O)NNC(=S)NCC1CCCO1 (configuration not stated) | / | / | 2 | -15 | / | -19 | /
CCN(Cc1ccncc1)C(=O)c1cc(COc2ccc(OC)cc2Cl)on1 | / | / | 4 | -92 | / | -111 | /
Cc1cccc(-c2nnc(SCC(=O)c3ccc(O)cc3O)n2C)c1 | / | / | -1 | 10 | / | 0 | /
SMILES | Ba/F3 V617F tox | APP transl inh | IEC-6 tox | KLF5 inh | BaF3 tox | aSyn 5UTR inh | IEC-6 cytotox cf
N#Cc1c(NC(=O)c2ccc([N+](=O)[O-])o2)sc2c1CCC2 | / | / | 39* | -34 | / | -107 | 16
CC1=C([N+](=O)[O-])C(c2ccccc2)C2=C(N1)c1ccccc1C2=O (configuration not stated) | 77* | 57* | 47* | 58 | 71* | 113* | 56*
C/C(=N\NC(=O)c1ccccc1O)c1ccc(NC(=O)Cc2ccccc2)cc1 | / | / | 3 | -112 | / | -71 | /
CC(NC(=O)/C(C#N)=C/c1ccc([N+](=O)[O-])o1)c1ccccc1 (configuration not stated) | / | / | 48* | 3 | / | -54 | 16
CC[C@H](C)C(=O)O[C@H]1C[C@@H](C)C=C2C=C[C@H](C)[C@H](CC[C@@H]3C[C@@H](O)CC(=O)O3)[C@H]21 | 3 | 8 | -3 | -23 | 8 | 5 | /
CC(=O)N1CCOc2ccc(S(=O)(=O)Nc3ccc(C)cn3)cc21 | / | / | -6 | 4 | / | -7 | /
CCN(c1ccccc1)S(=O)(=O)c1ccc(NC(=O)c2nc(S(C)(=O)=O)ncc2Cl)cc1 | / | / | 100* | 41 | / | 2 | 12
Cc1cc(NC(=O)CSc2nnc3c(C)cc4c(C)ccc(C)c4n23)no1 | 2 | 14 | 55* | 52 | 10 | -15 | 22
C/C(=N\NC(=O)c1ccc(C)cc1)c1c(C)[nH]n(-c2ccccc2)c1=O | / | / | 44* | -28 | / | 67* | 25*
COc1ccc(NS(=O)(=O)c2cc(NC(=O)c3ccc(=O)[nH]c3)ccc2N2CCCC2)cc1 | / | / | 42* | 21 | / | -50 | 25*
COc1ccccc1-n1c(SCC(=O)Nc2ccc(NC(C)=O)cc2)nc2c([nH]c3ccccc32)c1=O | / | / | 4 | 25 | / | 7 | /
O=C(/C=C/c1cccs1)Nc1cccc(NC(=O)/C=C/c2cccs2)n1 | 2 | -45 | 9 | -109 | 6 | -181 | /
CCCN1C(=O)C(O)(c2c(C)[nH]c3ccccc23)c2ccccc21 (configuration not stated) | -4 | / | 1 | 7 | -3 | 8 | /
COc1cc2nc(SCc3ccc(F)cc3)n(Cc3cccs3)c(=N)c2cc1OC | -1 | 12 | -3 | 3 | 9 | 2 | /
COc1ccc(OCC(=O)Nc2ccccc2N2CCN(C)CC2)cc1 | / | / | 2 | 17 | / | -13 | /
Cc1cc(C(=O)NC2CCCc3c2cnn3-c2cccc(C)c2C)n(C)n1 (configuration not stated) | / | / | 36* | 20 | / | -3 | 29*
Brc1ccc(-c2csc(-c3c[nH]c4ccccc34)n2)cc1 | 2 | -38 | 2 | -22 | 1 | -183 | /
COc1cccc(CN2C(=O)NC3(CCCCCC3)C2=O)c1 | / | / | -6 | -9 | / | 1 | /
OCCCNc1c2ccccc2nc2ccccc12 | / | / | 39* | 35 | / | -155 | 26*
COCCn1c(SC(C)C(=O)Nc2ncc(Cl)cc2Cl)nc2ccccc21 (configuration not stated) | 0 | 2 | 24* | 29 | 3 | 15 | 27*
COc1ccc(NC(=O)C(=O)c2cn(CC(=O)N3CCCC3)c3ccccc23)cc1 | / | / | 93* | 59 | / | 105* | 66*
Cc1cccc(Nc2nc(-c3ccncc3)cs2)c1 | -3 | -50 | 65* | -42 | 21 | -61 | 75*
COc1ccc(-c2nc3ncccc3o2)cc1NC(=O)c1ccco1 | / | / | 2 | -31 | / | -23 | /
Cc1nc2cc(NC(=O)c3ccc([N+](=O)[O-])s3)ccc2s1 | / | / | 30* | 29 | / | 77* | 19
